Paper PMC5540273 (PLoS ONE, 2017)

Tests used:
Details in all cases: concentration: 1 μM, replicates: in singlicate; n = 1
[1] = system: MAPKAPK5
[2] = system: MARK1
[3] = system: MARK2
[4] = system: MARK3
[5] = system: MARK4
[6] = system: MAST1
[7] = system: T1, MEK1
T1 construct: gene MAP2K1

[8] = system: T2, MEK2
T2 construct: gene MAP2K2

[9] = system: T3, MEK3
T3 construct: gene MAP2K3

[10] = system: T4, MEK4
T4 construct: gene MAP2K4
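Note: KINOMEscan kinase panel screen.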

Compound | %Inh [1] [%] | %Inh [2] [%] | %Inh [3] [%] | %Inh [4] [%] | %Inh [5] [%] | %Inh [6] [%] | %Inh [7] [%] | %Inh [8] [%] | %Inh [9] [%] | %Inh [10] [%]
CC(C)c1nc(-c2cccc(NS(=O)(=O)c3c(F)cccc3F)c2)c(-c2ccnc(Nc3ccc(N4CCOCC4)nc3)n2)s1.Cl [GSK1723980] | 0 | 0 | 0 | 0 | 40 | 0 | 5 | 35 | 15 | 98.6
Cl.Cl.NCC(NC(=O)c1cc(-c2cccnc2)c(-c2ccnc3[nH]ccc23)s1)c1ccccc1 (stereo not shown) [GSK1323434] | 0 | 0 | 40 | 0 | 8 | 0 | 0 | 0 | 39 | 25
CC(=O)Nc1cn2nc(Oc3cccc(NC(=O)c4cccc(C(F)(F)F)c4)c3)ccc2n1 | 0 | 0 | 0 | 8 | 20 | 8 | 0 | 18 | 0 | 0
Cl.O=C(Nc1ccc(Oc2ccc3[nH]c(NC(=O)c4ccco4)nc3c2)cc1)Nc1cc(C(F)(F)F)ccc1F [GW683134] | 0 | 0 | 0 | 0 | 6 | 8 | 0 | 0 | 0 | 10
CN(c1ccc(NC(=O)N2CCN(CCCN3CCOCC3)CC2)cc1)c1ccnc(Nc2ccc(CS(C)(=O)=O)cc2)n1.Cl [GW830899] | 0 | 0 | 1 | 1 | 30 | 0 | 0 | 23 | 0 | 0
O=C(O)C(F)(F)F.O=c1[nH]ccc2nc(N[C@@H]3CCNC3)nc(Nc3cc(Cl)cc(Cl)c3)c12 [GSK2188764] | 47 | 52 | 87 | 85 | 41 | 28 | 79 | 84 | 88 | 72
O=C(Nc1n[nH]c2nc(-c3cccc(O)c3)ccc12)C1CC1 [SB-711805] | 3 | 31 | 30 | 0 | 0 | 42 | 10 | 10 | 41 | 12
